Where “and” joins values, the source holds several entries; their conditions need not be identical. Identical values can stand only once. Calls of active or inactive are those of the source. Rule for the calls: active = hit-call score of the fitted dose curve at least 0.9, where 1 is the maximum; inactive = score below 0.9.
read-out: Cytochrome P450 (CYP1A2), CYP1A2 (gene 1544); assay: LTEA_HepaRG_CYP1A2: Life Technologies and Expression Analysis (LTEA) Assay for Cytochrome P450 (CYP1A2) using HepaRG (AID 2283479); conditions: mRNA level, 48 h; actives raise or lower the signal;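 for AC50: TaqMan qRT-PCR transcript level normalized to ACTB GAPDH and POLR2A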
Experimental: LTEA_HepaRG is a cell based, multiplexed-readout assay that uses HepaRG, a human liver cell line, with measurements taken at 48 hours after chemical dosing on a 96-well plate.LTEA_HepaRG_CYP1A2 is one of 102 assay component(s) measured in the LTEA HepaRG cell culture assay. It is a marker of NR mediated metabolism.Data from the assay component LTEA_HepaRG_CYP1A2 was analyzed into 1 endpoint. This assay endpoint, LTEA_HepaRG_CYP1A2, was analyzed with bidirectional fitting relative to DMSO as the negative control and baseline of activity. Using a type of inducible reporter, measures of mRNA induction for gain or loss-of-signal activity can be used to understand regulation of transcription factor activity. To generalize the intended target to other relatable targets, this assay endpoint is annotated to the cyp intended target family, where the subfamily is xenobiotic metabolism.
A total of 1060 chemcials from the ToxCast library were tested in eight-point concentration-response experiments. Cell culture and cytotoxicity assays were conducted at Thermo Fisher Scientific's Custom Services facility (Madison, WI). A single lot of human HepaRG cells (Thermo Fisher Scientific, Frederick, MD) was used for the cell culture experiments. 96-well format collagen type I coated plates of human HepaRG cells were prepared using established methods. Briefly, cryopreserved HepaRG cells were thawed, plated at a density of approximately 100,000 cells/well in HepaRG Thaw, Plate, and General Purpose media (HPRG770, Thermo Fisher Scientific), and incubated for 48 hours. 0.5% DMSO was selected as vehicle control to balance the requisite need of DMSO in HepaRG cultures to maintain differentiation (for example, baseline metabolism, proportions of hepatocytes vs. cholangiocytes), while enabling further hepatic receptor pathway activation (for example, PXR and CAR) in response to chemical exposure. 48 hours after plating, the culture medium was replaced with HepaRG Serum-Free Incudtion Media. Cells were exposed to each test chemical in duplicate and maintained in CO2 incubators for another 48 hours. Chemical plates were thawed to room temperature and 200x concentrations of treatment groups were prepared. 8-point conentration-reponse curves were made with the highest exposure at 100 uM, followed by half-log dilutions, all in 0.5% DMSO. Each test plate contained variouse controls, induction positive controls (1mM phenobarbital), cytotoxicity positive controls ([…] aflatoxin B1), vehicle controls (0.5% DMSO), and total lysis controls (0.5% DMSO). Cell morphology images were taken using an Essen IncuCyte FLR automated microscope, with six 96-well plates imaged in about 24 minutes. Images were captured and exported and JPEG files. Spent culture media was transfered to black-well plates for the LDH assay, and remaining media was sorted at -80 C for later use. Cells were treated with RLT buffer and frozen until shipped for gene expression analysis. Total RNA was isolated from the cell suspension in 75 uL of Buffer RLT (Qiagen, Germantown, MD 20874) by Quintiles/Expression Analysis (Durham, NC) using a custom isolation procedure. Total RNA from each plate well was transferred to a preamplification plate. Fluidigm's 96.96 Dynamic ArrayTM (Fluidigm, Amsterdam, the Netherlands) technology was used for gene expression analyses by quantitative reverse transcription polymerase chain reaction (qRT-PCR, performed by Quintiles/Expression Analysis, Durham, NC)89. Standard TaqManTM Assays (Applied Biosystems/ThermoFisher Scientific, Foster City, CA) were used to assess the expression of 93 genes selected based on their selectivity and sensitivity to important hepatic receptors known to be modulated by environmental chemicals; importance in human hepatocyte functionality; and hepatotoxicity. […]

Compound | outcome | AC50
O=C1c2ccccc2C(=O)N1SC(Cl)(Cl)Cl | inactive | 
CC(C)OC(=O)Nc1cccc(Cl)c1 | inactive | 
CCOC1Oc2ccc(OS(C)(=O)=O)cc2C1(C)C (stereo not given) |  | 73.3 µM (active)
CCOCN(C(=O)CCl)c1c(C)cccc1CC | inactive | 
O=C(Nc1ccccc1)Nc1cnns1 |  | 68 µM (active)
CC1(c2ccc(Oc3ccccc3)cc2)OC(=O)N(Nc2ccccc2)C1=O (stereo not given) |  | 50.2 µM (active)
CCCN(CCOc1c(Cl)cc(Cl)cc1Cl)C(=O)n1ccnc1 |  | 3.86 µM (active)
CCC(C)(NC(=O)c1cc(Cl)c(C)c(Cl)c1)C(=O)CCl (stereo not given) |  | 74.1 µM (active)
C[C@H]1[C@H](c2ccc(Cl)cc2)SC(=O)N1C(=O)NC1CCCCC1 |  | 83.9 µM (active)
CCCN(CCC)c1c([N+](=O)[O-])cc(C(F)(F)F)cc1[N+](=O)[O-] |  | 32.3 µM (active)
O=C(O)CCCOc1ccc(Cl)cc1Cl |  | 73.8 µM (active)
O=S1OCC2C(CO1)C1(Cl)C(Cl)=C(Cl)C2(Cl)C1(Cl)Cl (stereo not given) |  | 35.4 µM (active)
COP(=S)(OC)Oc1ccc(SC)c(C)c1 |  | 35 µM (active)
O=C(O)COc1ccc(Cl)cc1Cl |  | 50 µM (active)
CC(C)N(C(=O)COc1nnc(C(F)(F)F)s1)c1ccc(F)cc1 | inactive | 
CCN(CC)C(=O)SCc1ccc(Cl)cc1 | inactive | 
N#Cc1c(Cl)c(Cl)c(Cl)c(C#N)c1Cl |  | 13.7 µM (active)
COP(=O)(OC)OC=C(Cl)Cl | inactive | 
CNC(=O)Oc1cccc(N=CN(C)C)c1 | inactive | 
CCC(C)Nc1c([N+](=O)[O-])cc(C(C)(C)C)cc1[N+](=O)[O-] (stereo not given) | inactive | 

Compound | outcome | AC50
COc1nn(CSP(=S)(OC)OC)c(=O)s1 |  | 12.1 µM (active)
COP(=S)(OC)Oc1ccc([N+](=O)[O-])cc1 |  | 32.8 µM (active)
CC(C)(C)C(O)C(Oc1ccc(Cl)cc1)n1cncn1 (stereo not given) |  | 22.2 µM (active) and 36.8 µM (active) and 32.8 µM (active)
O=C(NC(=O)c1c(F)cccc1F)Nc1ccc(OC(F)(F)C(F)OC(F)(F)F)c(Cl)c1 (stereo not given) |  | 12.3 µM (active)
ClC1C(Cl)C(Cl)C(Cl)C(Cl)C1Cl (stereo not given) | inactive | 
CCC(C)(C)C(=O)OC1=C(c2ccc(Cl)cc2Cl)C(=O)OC12CCCCC2 |  | 50 µM (active)
Cc1[nH]c(=O)n(C(C)(C)C)c(=O)c1Cl |  | 36.2 µM (active)
CCc1ccc(C(=O)NN(C(=O)c2cc(C)cc(C)c2)C(C)(C)C)cc1 | inactive | 
OCCOc1ccccc1 | inactive | 
O=S(=O)(O)C(F)(F)C(F)(F)C(F)(F)C(F)(F)C(F)(F)C(F)(F)C(F)(F)C(F)(F)F |  | 84.5 µM (active) and 10.3 µM (active) and 48 µM (active)
CC1(C)C(C=C(Cl)Cl)C1C(=O)OC(C#N)c1ccc(F)c(Oc2ccccc2)c1 (stereo not given) |  | 20.2 µM (active)
CNC(=O)Oc1ccccc1OC(C)C | inactive | 
N#CN | inactive | 
O=[N+]([O-])c1c(Cl)c(Cl)c(Cl)c(Cl)c1Cl |  | 36.7 µM (active)
CC(C)(C)C(O)/C(=C\c1ccc(Cl)cc1Cl)n1cncn1 (stereo not given) | inactive | 
C#CCN1C(=O)COc2cc(F)c(N3C(=O)C4=C(CCCC4)C3=O)cc21 | inactive | 
O=C(O)C(F)(F)C(F)(F)C(F)(F)C(F)(F)C(F)(F)C(F)(F)C(F)(F)F | inactive | 
O=[N+]([O-])/N=C1\NCCN1Cc1ccc(Cl)nc1 |  | 23.6 µM (active)
CN1CSC(=S)N(C)C1 |  | 34.7 µM (active)
CNC(=O)/C=C(\C)OP(=O)(OC)OC | inactive | 
